Assay results from PubChem BioAssay AID463173 (ICCB-Longwood Screening Facility, Harvard Medical School, 2010).
Hit rate of the full screen: of about 52,000 compounds, about 4,300 (8.3%) were called active. Many of the other results were omitted from the sample, so actives are more common in it than they were. Values without a mark were called inactive. No stated cut-off is given here; in the data, active means survival mostly below about 52% (no sharp cut-off); inactive means mostly above about 56%.

Test system: DeltatarO mutant
Experiment: S. aureus survival, RN4220 and DeltatarO strains – OD600, teichoic acid synthesis inhibitors, primary screen (AID 463173)
Settings: S. aureus RN4220 wild type/DeltatarO growth, OD600, 18 h, stronger effect = lower value, screened at 18.75 µg/mL (by protocol)

For `CCCS(=O)(=O)N1CC(=O)N(c2ccc(C)cc2C)C(C)(C(=O)NC2CCCCCC2)C1` (centres undefined), which survival is on record?
The survival was 67%.

`CC(C)C1N=C2c3ccccc3N=C(SCC(=O)NCc3ccc(F)cc3)N2C1=O` (centres undefined) was tested. Which survival did it give?
The survival was 73%.

For `Cc1nn(C(=O)c2ccc(Cl)cc2)c(C)c1S(=O)(=O)N1CCOCC1`, which survival is on record?
The survival was 91%.

With `Cc1ccc(C)c(NC(=O)Cn2cc(C(=O)c3ccco3)c3ccccc32)c1` as the molecule, how does the survival read?
Its survival is 64%.

`CC(C)(C)CC(=O)NCC(c1ccc2c(c1)OCO2)N1CCOCC1` (centres undefined) was tested. Which survival did it give?
Its survival is 80%.

How did the survival turn out when `COc1ccccc1Oc1nc2c(c(=O)n(C)c(=O)n2C)n1Cc1cccc(Br)c1` was run?
The survival was 40% (active).

With `Cc1ccnc(NC(c2cc(C)ccc2O)c2ccc3cccnc3c2O)c1` (centres undefined) as the molecule, how does the survival read?
Its survival is 4% (active).

Which survival does the source give for `Cn1c(-c2ccccc2)cnc1SCc1ccccc1` here?
Its survival is 108%.

For `CCOc1ccc(NC(=O)c2sc3nc4c(c(-c5ccccc5)c3c2N)C(=O)CC(C)(C)C4)cc1`, which survival is on record?
Its survival is 49%.

Which survival does the source give for `Cc1cc(NC(=O)NCc2ccc3c(c2)CCN3C(=O)c2ccccc2)ccc1Br` here?
Its survival is 116%.

For `O=C(CN1C=NS(=O)(=O)c2ccccc21)Nc1ccc(F)cc1`, which survival is on record?
Its survival is 87%.

With `N#CSc1ccc(NCCO)cc1C(F)(F)F` as the molecule, how does the survival read?
The survival was 95%.

For `Cc1ccc(C(=O)N2CCn3c4c(c5cc(C)ccc53)CCCC42)cc1` (centres undefined), which survival is on record?
The survival was -1% (active).

For `COC(=O)c1ccc(CN(Cc2ccc(OC)c(OC)c2)S(=O)(=O)c2cc(C(=O)Nc3cccc(C)c3)ccc2F)cc1`, which survival is on record?
Its survival is 86%.

For `CCOC(=O)c1c(-c2ccccc2)csc1NC(=O)c1nc(S(=O)(=O)CC)ncc1Cl`, which survival is on record?
Its survival is 11% (active).

How did the survival turn out when `Cn1c(SCC(=O)O)nc2ccccc21` was run?
The survival was 109%.

Which survival does the source give for `CC(C)(C)C(=O)CSc1nnc(-c2ccccc2)o1` here?
Its survival is 85%.

With `O=C(Cn1ncc2c3ccccc3n(Cc3ccccc3F)c2c1=O)NCCCc1ccccc1` as the molecule, how does the survival read?
Its survival is 81%.

`CN(Cc1ccc(F)cc1)S(=O)(=O)c1nnc(NC(=O)c2ccccc2)s1` was tested. Which survival did it give?
Its survival is 102%.

For `Cc1cc(C)c(Cn2c3ccccc3c3cnn(CC(=O)NCCc4ccccc4)c(=O)c32)c(C)c1`, which survival is on record?
The survival was 133%.

`CC1CCN(S(=O)(=O)c2ccc3nc(N4CCN(c5ccccc5)CC4)ccc3c2)CC1` was tested. Which survival did it give?
Its survival is 78%.

For `CCOc1ccc(CN(CCc2ccc3c(c2)OCO3)Cc2cc(OC)c(OC)cc2OC)cc1`, which survival is on record?
Its survival is 44%.

Which survival does the source give for `Cc1ccc(N2CCN(S(=O)(=O)c3ccc(F)c(C(=O)Nc4ccc(Cl)cc4Cl)c3)CC2C)cc1` (centres undefined) here?
The survival was -4% (active).

How did the survival turn out when `COc1ccc(NC(=O)c2ccc(-c3nc(CSc4ccccc4)c(C)o3)cc2)cc1OC` was run?
Its survival is 84%.

With `COc1cccc(-n2cc(C(=O)Nc3cccc(C(F)(F)F)c3)c3ccccc3c2=O)c1` as the molecule, how does the survival read?
Its survival is 61%.

Which survival does the source give for `COc1ccc(NC(=O)C2CCN(c3nc4ccccc4[nH]3)CC2)cc1OC` here?
The survival was 66%.

`CCOC(=O)N1CCC(NC(=O)c2cnn(-c3ccc(C)cc3C)c2C2CCN(C(=O)OC(C)(C)C)CC2)CC1` was tested. Which survival did it give?
Its survival is 124%.

Which survival does the source give for `CCc1nnc2c3ccccc3nc(Nc3ccc(F)cc3C)n12` here?
The survival was 39% (active).

With `CCOc1ccccc1C(=O)Nc1cc(-c2nc3cccnc3s2)ccc1C` as the molecule, how does the survival read?
The survival was 37% (active).

How did the survival turn out when `Cc1ccccc1N(C)S(=O)(=O)c1nnc(NC(=O)c2ccco2)s1` was run?
The survival was 94%.

With `CCc1ccc(-n2c(=O)c3c4c(sc3n(Cc3ccc(F)cc3)c2=O)CCCC4)cc1` as the molecule, how does the survival read?
Its survival is 42%.

Which survival does the source give for `COc1ccc(NC(=O)c2ccc(NC(=O)CCS(=O)(=O)c3cccs3)cc2)cc1OC` here?
The survival was 50%.

How did the survival turn out when `Oc1ccccc1C1OC2CCCCC2C2=CCCCC21` (centres undefined) was run?
Its survival is 34% (active).

Which survival does the source give for `NC(=O)COc1cccc(-n2cnnn2)c1` here?
Its survival is 63%.

For `COc1cccc(C2CC(=O)Nc3c2ccc(C)c3C)c1OC` (centres undefined), which survival is on record?
The survival was 94%.

With `O=C(NC1CCCCC1)c1ccc(Cn2c(SCc3cccc(F)c3)nc3cccnc32)cc1` as the molecule, how does the survival read?
The survival was 81%.

How did the survival turn out when `CCc1ccc(NC(=O)c2cc(-c3cccs3)on2)cc1` was run?
The survival was 161%.

With `CCCN(CCC)C(=O)c1nn(C)c2c1CSc1ccc(C)cc1-2` as the molecule, how does the survival read?
The survival was 92%.

`Cc1nc2cc(-c3ccccc3)nn2c(C)c1CCC(=O)N1CCN(c2ccccc2)CC1` was tested. Which survival did it give?
The survival was 56%.

With `CNS(=O)(=O)c1cn(CC(=O)N2CCN(c3ccc(OC)cc3)CC2)cc1S(=O)(=O)NC` as the molecule, how does the survival read?
The survival was 69%.

Which survival does the source give for `CCc1cccc(CC)c1NC(=O)Cn1nnc2sc3c(c2c1=O)CCCC3` here?
The survival was 142%.

With `CCOC(=O)c1cnc(SCC)[nH]c1=O` as the molecule, how does the survival read?
The survival was 41% (active).

Which survival does the source give for `O=C(CCS(=O)(=O)c1nc(-c2cccs2)cc(C(F)(F)F)n1)Nc1ccc(Br)cc1` here?
Its survival is 61%.

`COc1ccccc1OCCCn1c(-c2ccc(Cl)cc2)nc2ccccc2c1=O` was tested. Which survival did it give?
Its survival is 29% (active).

For `Cc1cc2c(cc1S(=O)(=O)N(CCO)Cc1ccccc1)OCC(=O)N2`, which survival is on record?
Its survival is 46% (active).

`CCCS(=O)(=O)Nc1cc(-c2cn3ccc(C)cc3n2)ccc1C` was tested. Which survival did it give?
Its survival is 78%.

With `COC(=O)c1c(C)sc(-c2c(-c3ccc(F)cc3)[nH]c3[nH]c(=O)[nH]c(=O)c23)c1O` as the molecule, how does the survival read?
The survival was 116%.

`CC(C)COc1ccc(-c2nnn(CC(=O)N3C(C)CCCC3C)n2)cc1` (centres undefined) was tested. Which survival did it give?
The survival was 69% (active).

With `COc1ccc(N(Cc2ccccc2)C(=O)c2nc(S(C)(=O)=O)ncc2Cl)cc1` as the molecule, how does the survival read?
The survival was 51%.

For `COc1ccc(OC)c2sc(N3CCN(C(=O)C(C)(C)C)CC3)nc12`, which survival is on record?
Its survival is 89%.

`CC(=O)c1cc2c(cc1N/C(=N/S(=O)(=O)c1ccc(C)cc1)c1ccc(Cl)cc1)OCO2` was tested. Which survival did it give?
The survival was 37% (active).

How did the survival turn out when `CCc1cccc(NC(=O)CSc2n[nH]c(-c3ccccc3Cl)n2)c1` was run?
The survival was 66%.

How did the survival turn out when `O=C(Nc1ccc(Cl)cc1)C1CCN(c2nc3ccccc3nc2C(F)(F)F)CC1` was run?
Its survival is 25% (active).

For `CCN(C(=O)Cn1nnc2sc3c(c2c1=O)CCC(C(C)(C)C)C3)c1cccc(C)c1` (centres undefined), which survival is on record?
The survival was 78%.

How did the survival turn out when `COc1cc(OC)cc(C(=O)N2CCN(C(=O)COc3ccc(C)cc3)CC2)c1` was run?
The survival was 57%.

How did the survival turn out when `COc1cccc(-n2c(-c3ccccc3F)nc3c(cnn3-c3ccc(C)cc3)c2=O)c1` was run?
Its survival is 75%.

How did the survival turn out when `COc1ccc(-n2ccnc(NCCc3ccc(S(N)(=O)=O)cc3)c2=O)cc1` was run?
Its survival is 66%.

For `O=c1[nH]c2ccc(NCc3ccc(-c4ccccc4)o3)cc2[nH]1`, which survival is on record?
Its survival is 86%.

How did the survival turn out when `CCc1sc(Nc2cccc(Cl)c2C)nc1-c1cc2cccc(OC)c2oc1=O` was run?
The survival was 67%.

`COc1ccc(-c2cc(C(F)F)nc(-n3nc(C)cc3C)n2)cc1` was tested. Which survival did it give?
Its survival is 91%.

For `CCc1ccc(OC(C)C(=O)N2CCC(c3nc4ccccc4o3)CC2)cc1` (centres undefined), which survival is on record?
The survival was 85%.

With `COc1ccc(C2c3c(n(C)c4ccccc34)C(=O)N2CC(=O)Nc2cccc(Cl)c2)cc1` (centres undefined) as the molecule, how does the survival read?
The survival was 80%.

`COC(=O)c1ccc(OC)c(CN2CCCN(Cc3ccc(C)cc3)S2(=O)=O)c1` was tested. Which survival did it give?
Its survival is 20% (active).

With `CSc1ccc(CCNC(=O)CCc2c(C)nc3c(c(C)nn3-c3ccc(C)c(C)c3)c2C)cc1` as the molecule, how does the survival read?
Its survival is 91%.
